For some assays here: Measured potencies and affinities stand elsewhere.
Tests used:
Parameters in all cases: scale not given: direction of the effect not stated beside the values
[1] = target: Protein translocase subunit SecA (Escherichia coli (strain K12)) (UniProt P10408); assay: Assay to Identify E. coli SecA ATPase Inhibitors; assay type: functional; details: 30 µM
[2] = target: T1, Ubiquitin-activating enzyme e1, putative (Leishmania donovani (strain BPK282A1)) (UniProt E9BSI1); assay: Leishmania donovani Ubiquitin Activating Enzyme (LdE1); assay type: functional; details: 30 µM
T1 sequence (whole entry): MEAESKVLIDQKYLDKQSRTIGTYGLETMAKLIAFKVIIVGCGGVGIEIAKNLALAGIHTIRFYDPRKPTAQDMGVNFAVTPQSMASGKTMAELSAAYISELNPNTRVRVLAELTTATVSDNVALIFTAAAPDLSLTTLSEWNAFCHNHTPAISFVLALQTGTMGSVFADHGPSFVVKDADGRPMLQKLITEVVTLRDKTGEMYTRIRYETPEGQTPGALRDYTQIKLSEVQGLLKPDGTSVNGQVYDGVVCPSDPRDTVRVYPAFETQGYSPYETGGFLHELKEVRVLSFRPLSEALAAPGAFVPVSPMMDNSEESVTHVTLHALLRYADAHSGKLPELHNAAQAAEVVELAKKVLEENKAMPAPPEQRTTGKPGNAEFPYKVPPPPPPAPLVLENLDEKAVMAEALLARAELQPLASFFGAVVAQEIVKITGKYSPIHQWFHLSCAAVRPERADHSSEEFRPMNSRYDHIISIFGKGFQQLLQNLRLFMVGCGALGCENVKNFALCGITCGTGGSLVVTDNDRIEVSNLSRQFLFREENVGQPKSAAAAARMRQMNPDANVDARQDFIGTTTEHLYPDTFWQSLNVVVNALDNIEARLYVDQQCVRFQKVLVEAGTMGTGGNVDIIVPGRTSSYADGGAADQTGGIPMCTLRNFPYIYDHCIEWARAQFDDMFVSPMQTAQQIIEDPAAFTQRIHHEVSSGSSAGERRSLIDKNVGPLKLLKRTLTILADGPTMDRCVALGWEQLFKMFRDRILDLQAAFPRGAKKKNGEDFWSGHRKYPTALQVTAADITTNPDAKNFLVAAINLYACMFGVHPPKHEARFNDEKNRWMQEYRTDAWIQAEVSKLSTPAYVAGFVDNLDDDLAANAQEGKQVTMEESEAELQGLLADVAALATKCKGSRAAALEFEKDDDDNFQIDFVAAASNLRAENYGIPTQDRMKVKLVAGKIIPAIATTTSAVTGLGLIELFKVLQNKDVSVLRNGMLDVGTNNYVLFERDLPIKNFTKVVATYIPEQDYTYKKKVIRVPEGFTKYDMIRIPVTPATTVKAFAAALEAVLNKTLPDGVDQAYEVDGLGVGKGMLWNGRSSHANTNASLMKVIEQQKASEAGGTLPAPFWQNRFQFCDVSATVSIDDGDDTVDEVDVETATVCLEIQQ

[3] = target: Sialic acid-binding Ig-like lectin 9 (Homo sapiens) (UniProt Q9Y336); assay: Hs-Siglec9 ALPHAscreen SOP 20170721; details: 10 µM
Sialic acid-binding Ig-like lectin 9 (Homo sapiens), sequence (Q9Y336 whole entry): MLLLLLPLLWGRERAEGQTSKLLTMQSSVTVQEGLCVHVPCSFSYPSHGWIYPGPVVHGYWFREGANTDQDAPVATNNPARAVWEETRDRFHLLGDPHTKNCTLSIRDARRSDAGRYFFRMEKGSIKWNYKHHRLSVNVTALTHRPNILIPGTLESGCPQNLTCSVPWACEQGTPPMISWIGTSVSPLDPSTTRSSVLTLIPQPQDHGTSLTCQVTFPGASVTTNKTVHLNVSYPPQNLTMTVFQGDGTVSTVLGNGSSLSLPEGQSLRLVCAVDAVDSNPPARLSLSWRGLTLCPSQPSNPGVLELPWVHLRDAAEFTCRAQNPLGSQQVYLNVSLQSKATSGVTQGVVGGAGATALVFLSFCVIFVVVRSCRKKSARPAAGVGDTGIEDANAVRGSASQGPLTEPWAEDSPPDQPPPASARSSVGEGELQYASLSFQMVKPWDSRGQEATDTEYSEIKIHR

Trypanosoma cruzi = assay: Trypanosoma cruzi phosphomannomutase and mannose-1-phosphate guanylyltransferase assay; assay type: functional; details: 10 µM
[4] = target: T2, Arginase-2, mitochondrial (Homo sapiens) (UniProt P78540); assay: in vitro enzyme assay to detect the production of urea directly proportional to the activity of Arginase II; assay type: functional; details: 33.3 µM; note: in the data most compounds retested in dose-response had high values
T2 sequence (whole entry): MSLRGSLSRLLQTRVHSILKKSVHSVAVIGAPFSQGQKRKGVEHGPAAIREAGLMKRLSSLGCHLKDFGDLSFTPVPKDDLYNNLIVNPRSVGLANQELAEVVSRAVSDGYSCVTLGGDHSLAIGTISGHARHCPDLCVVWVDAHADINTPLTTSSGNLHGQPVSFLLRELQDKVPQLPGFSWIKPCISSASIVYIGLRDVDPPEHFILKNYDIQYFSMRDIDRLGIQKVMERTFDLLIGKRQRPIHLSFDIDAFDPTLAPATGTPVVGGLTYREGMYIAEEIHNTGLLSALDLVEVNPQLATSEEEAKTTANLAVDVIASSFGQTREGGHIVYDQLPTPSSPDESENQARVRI

[5] = target: T3, Proteasome subunit beta (Trypanosoma cruzi) (UniProt O96673); assay: Trypanosoma cruzi proteasome chymotrypsin-like activity (TcProtChymo) assay.; note: in the data most compounds retested in dose-response had high values; assay type: functional; details: 9.37 µM
T3 sequence (whole entry): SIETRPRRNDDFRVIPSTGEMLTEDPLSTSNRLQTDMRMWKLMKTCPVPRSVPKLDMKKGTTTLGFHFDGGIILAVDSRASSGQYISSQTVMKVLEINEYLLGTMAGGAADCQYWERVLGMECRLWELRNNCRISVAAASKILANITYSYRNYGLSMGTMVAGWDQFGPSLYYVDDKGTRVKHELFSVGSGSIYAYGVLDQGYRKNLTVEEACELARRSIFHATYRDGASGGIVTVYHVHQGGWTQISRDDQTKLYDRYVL

Homo sapiens = species on record: Homo sapiens; assay: To identify inhibition of the IFN signalling (Jak-Stat) pathway via expression of an eGFP reporter gene under the control of an IFN-stimulated response element (ISRE) containing MxA promoter.; assay type: functional; details: 30 µM
[6] = target: T4, Tyrosyl-tRNA synthetase, putative (Trypanosoma cruzi (strain CL Brener)) (UniProt Q4DSP6); assay: Trypanosoma cruzi tyrosyl tRNA synthetase (TcYRS) _High Tyrosine SOP; assay type: functional; details: 30 µM; note: in the data most compounds retested in dose-response had high values
T4 sequence (whole entry): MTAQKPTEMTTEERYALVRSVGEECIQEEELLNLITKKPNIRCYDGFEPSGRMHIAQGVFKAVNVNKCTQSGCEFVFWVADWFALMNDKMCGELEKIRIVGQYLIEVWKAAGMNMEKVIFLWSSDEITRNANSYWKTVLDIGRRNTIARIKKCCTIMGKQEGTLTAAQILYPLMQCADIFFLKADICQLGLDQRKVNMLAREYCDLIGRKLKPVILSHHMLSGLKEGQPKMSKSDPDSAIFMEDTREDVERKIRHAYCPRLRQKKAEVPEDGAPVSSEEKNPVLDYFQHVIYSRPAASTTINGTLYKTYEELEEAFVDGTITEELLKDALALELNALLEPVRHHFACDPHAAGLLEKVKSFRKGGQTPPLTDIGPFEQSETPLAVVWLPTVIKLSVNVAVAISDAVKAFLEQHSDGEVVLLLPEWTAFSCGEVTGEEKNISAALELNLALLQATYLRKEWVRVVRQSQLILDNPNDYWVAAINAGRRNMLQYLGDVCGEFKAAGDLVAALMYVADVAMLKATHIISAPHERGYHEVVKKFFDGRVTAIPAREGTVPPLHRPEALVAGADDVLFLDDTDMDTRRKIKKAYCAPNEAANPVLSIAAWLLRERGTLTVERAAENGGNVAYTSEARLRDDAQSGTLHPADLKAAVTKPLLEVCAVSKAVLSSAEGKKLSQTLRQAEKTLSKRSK

[7] = target: T4, Tyrosyl-tRNA synthetase, putative (Trypanosoma cruzi (strain CL Brener)); assay: Trypanosoma cruzi tyrosyl tRNA synthetase (TcYRS) SOP; assay type: functional; details: 30 µM
[8] = target: Chromo domain-containing protein 1 (Saccharomyces cerevisiae (strain ATCC 204508 / S288c) (Baker's yeast)) (UniProt P32657); assay: ScCHD-1 Enzyme Inhibition Assay; assay type: functional; details: 30 µM; note: in the data most compounds retested in dose-response had high values
Chromo domain-containing protein 1 (Saccharomyces cerevisiae (strain ATCC 204508 / S288c) (Baker's yeast)), sequence (P32657 whole entry, the tested form may be a part): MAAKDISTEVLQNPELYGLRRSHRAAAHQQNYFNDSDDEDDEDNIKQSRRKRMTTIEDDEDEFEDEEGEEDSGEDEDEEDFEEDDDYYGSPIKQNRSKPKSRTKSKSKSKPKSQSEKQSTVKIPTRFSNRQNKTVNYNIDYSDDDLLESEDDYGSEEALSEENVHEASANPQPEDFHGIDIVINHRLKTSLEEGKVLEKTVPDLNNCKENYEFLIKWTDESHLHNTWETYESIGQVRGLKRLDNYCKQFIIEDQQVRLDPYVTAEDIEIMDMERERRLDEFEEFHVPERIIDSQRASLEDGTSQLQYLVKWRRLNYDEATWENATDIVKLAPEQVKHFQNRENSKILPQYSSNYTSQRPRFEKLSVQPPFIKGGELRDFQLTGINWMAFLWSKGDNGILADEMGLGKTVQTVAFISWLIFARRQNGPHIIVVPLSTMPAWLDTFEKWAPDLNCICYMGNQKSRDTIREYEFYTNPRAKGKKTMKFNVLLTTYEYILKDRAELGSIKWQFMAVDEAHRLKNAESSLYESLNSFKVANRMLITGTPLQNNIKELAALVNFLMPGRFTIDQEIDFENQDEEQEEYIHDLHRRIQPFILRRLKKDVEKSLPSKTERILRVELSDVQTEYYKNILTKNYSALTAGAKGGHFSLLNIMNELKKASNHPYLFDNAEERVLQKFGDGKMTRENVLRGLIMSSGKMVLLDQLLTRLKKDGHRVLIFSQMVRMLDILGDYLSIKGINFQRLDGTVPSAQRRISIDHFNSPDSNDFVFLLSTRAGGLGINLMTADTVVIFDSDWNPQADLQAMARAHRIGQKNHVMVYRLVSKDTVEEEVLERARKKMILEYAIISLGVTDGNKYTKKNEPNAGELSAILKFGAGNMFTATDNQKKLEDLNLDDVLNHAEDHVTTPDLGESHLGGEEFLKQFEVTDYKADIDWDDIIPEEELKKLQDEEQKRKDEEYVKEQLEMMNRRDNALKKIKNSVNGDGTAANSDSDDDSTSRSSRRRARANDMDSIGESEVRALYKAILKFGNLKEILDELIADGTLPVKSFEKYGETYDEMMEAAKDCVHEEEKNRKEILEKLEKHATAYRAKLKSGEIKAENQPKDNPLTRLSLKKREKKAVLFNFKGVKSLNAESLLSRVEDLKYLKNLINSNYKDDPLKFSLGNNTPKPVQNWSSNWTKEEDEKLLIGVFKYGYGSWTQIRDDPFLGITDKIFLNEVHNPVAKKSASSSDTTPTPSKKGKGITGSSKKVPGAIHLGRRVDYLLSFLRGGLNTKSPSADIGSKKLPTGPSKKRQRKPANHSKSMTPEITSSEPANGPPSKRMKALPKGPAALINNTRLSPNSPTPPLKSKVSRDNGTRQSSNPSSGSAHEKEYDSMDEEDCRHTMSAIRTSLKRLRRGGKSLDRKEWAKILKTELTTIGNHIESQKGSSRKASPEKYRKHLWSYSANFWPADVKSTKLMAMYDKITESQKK

Protein translocase subunit SecA (Escherichia coli (strain K12)), sequence (P10408 whole entry): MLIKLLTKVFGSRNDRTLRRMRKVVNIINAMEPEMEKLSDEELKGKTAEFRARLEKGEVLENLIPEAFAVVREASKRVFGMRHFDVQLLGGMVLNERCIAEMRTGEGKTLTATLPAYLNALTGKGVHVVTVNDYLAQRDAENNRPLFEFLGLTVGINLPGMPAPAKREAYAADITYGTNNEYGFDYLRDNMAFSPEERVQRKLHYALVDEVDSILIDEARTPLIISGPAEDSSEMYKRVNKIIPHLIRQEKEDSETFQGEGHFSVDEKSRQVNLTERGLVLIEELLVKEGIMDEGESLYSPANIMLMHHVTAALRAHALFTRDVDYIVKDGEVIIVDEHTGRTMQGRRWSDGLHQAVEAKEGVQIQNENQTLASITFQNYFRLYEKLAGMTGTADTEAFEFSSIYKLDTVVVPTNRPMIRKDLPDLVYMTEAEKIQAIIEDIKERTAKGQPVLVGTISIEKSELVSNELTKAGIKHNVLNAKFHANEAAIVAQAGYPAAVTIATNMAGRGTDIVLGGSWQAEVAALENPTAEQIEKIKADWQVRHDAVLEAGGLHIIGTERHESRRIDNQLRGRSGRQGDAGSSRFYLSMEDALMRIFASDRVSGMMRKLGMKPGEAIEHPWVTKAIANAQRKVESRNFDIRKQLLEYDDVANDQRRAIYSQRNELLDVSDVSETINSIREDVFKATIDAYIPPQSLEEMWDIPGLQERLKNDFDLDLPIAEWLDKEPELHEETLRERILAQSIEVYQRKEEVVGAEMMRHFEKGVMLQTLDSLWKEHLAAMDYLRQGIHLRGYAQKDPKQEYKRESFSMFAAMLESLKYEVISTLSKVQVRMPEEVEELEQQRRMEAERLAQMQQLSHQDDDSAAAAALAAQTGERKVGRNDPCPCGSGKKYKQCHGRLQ

| Compound | Percent Effect [1] [%] | Percent Effect [2] [%] | Percent Effect [3] [%] | Percent Effect (Trypanosoma cruzi) [%] | Percent Effect [4] [%] | Percent Effect [5] [%] | Percent Effect (Homo sapiens) [%] | Percent Effect [6] [%] | Percent Effect [7] [%] | Percent Effect [8] [%] |
| --- | --- | --- | --- | --- | --- | --- | --- | --- | --- | --- |
| c1ccc(-n2ncc(CNC3CCc4ncnn4C3)n2)cc1 (stereo not given) | -1.79 | 10.3 | 0.298 | 1.03 | 4.51 | 3.16 | 10 | 1.44 | 8.43 | 1.52 |
| Cc1cccc(N2CC[C@@H]3CN(Cc4csc(C)n4)CCO[C@@H]3C2)n1 | -6.02 | -14.3 | -1.28 | 6.52 | -6.88 | 7.15 | -15.6 | 1.58 | -5.13 | -0.609 |
| O=C(Cn1cccnc1=O)NCCc1ccc2c(c1)OCCO2 | -2.08 | 16 | -6.16 | -5.22 | 1.77 | 18.9 | 9.16 | 1.58 | 7.69 | -8.6 |
| CC(c1cccc(S(N)(=O)=O)c1)N(C)CCc1ccccc1 (stereo not given) | -0.406 | 20.8 | -4.37 | -0.933 | -4.3 | 10.9 | 13.6 | 6.86 | 16.5 | -9.02 |
| CC(C)c1nc(CN2CCCN(Cc3nnc(C4CC4)o3)CC2)no1 | -2.61 | 8 | -2.85 | -0.602 | 4.43 | 17.2 | 14.1 | 3.68 | 7.69 | -9.7 |
| CCOc1ncccc1C(=O)N1CCCC1c1c(C)nn(C)c1OC (stereo not given) | 1.2 | 0 | 10.2 | 1.68 | -2.25 | -2.81 | -1.22 | 4.9 | 11.8 | -4.83 |
| CN(Cc1ccc2c(c1)OCCO2)C(=O)Cn1cccnc1=O | -4.28 | 10.7 | -2.28 | 3.41 | 1.33 | 16 | 6.87 | 6.84 | 12.8 | -8.2 |
| CC(C)NC(=O)N1C[C@H]2C[C@H](C(=O)NCc3ccccc3)[C@@H](C1)O2 | -5.17 | -103 | -0.747 | -5.16 | -5.67 | 8.74 | 8.32 | 3.68 | 7.69 | 3.3 |
| O=S(=O)(C1CC1)N1CCC2(CC1)CC(Oc1cccnc1)CO2 (stereo not given) | -7.74 | 9.09 | 4.03 | 2.43 | -3.24 | -1.15 | -0.725 | 3.68 | 0 | -0.139 |
| O=C(Cc1cccnc1)N1CCC(OCc2ccccc2)CC1 | -7.08 | -8.11 | 3 | -2.42 | -0.35 | 13.2 | 24.2 | 6.92 | 19.5 | 101 |
| COc1cccc(OCC2CCCN(C(C)=O)C2)c1 (stereo not given) | -1.78 | 14.7 | -3.67 | -0.395 | -3.1 | 25.4 | 8.14 | 2.12 | 15 | -24.1 |
| CC(Nc1cccc(CN2CCOC2=O)c1)C(=O)Nc1ccccc1F (stereo not given) | -0.263 | 7.69 | 0.909 | -1.41 | 4.51 | 3.5 | 29.9 | 2.39 | 8.43 | -5.9 |
| O=C1CC(c2cccc(O)c2)c2sc(C(=O)O)c(-c3ccccc3)c2N1 (stereo not given) | 7.88 | -10.8 | -0.96 | -8.24 | -10.1 | 13 | 31.3 | -9.04 | -2.44 | -0.195 |
| CN(Cc1ccsc1)C(=O)CN1CCOC(Cn2cccn2)C1 (stereo not given) | -9.25 | 7.79 | -1.67 | -1.49 | -0.615 | -3.51 | 19.9 | 0 | -16.5 | -7.08 |
| O=C(O)c1cc(-c2cccnc2)cc(S(=O)(=O)N2CCCCCC2)c1 | -7.1 | 5.41 | 3.44 | -3.4 | 0.35 | 12.7 | 8.29 | 5.85 | -2.44 | -1.87 |
| COc1ccc(C[C@H]2CN(C(=O)CN(C)C)CC[C@H]2OC)cc1 | -1.58 | 14.3 | 1.4 | 0.563 | 0 | -4.21 | 5.12 | -8.7 | 10 | -0.592 |
| CCNc1nc2c(s1)C(=O)CN(C(=O)NCCc1ccccc1)C2 | -3.42 | 5.33 | -0.604 | -6.43 | 3.99 | -1.95 | 9.15 | 1.58 | 2.56 | 2.08 |
| O=C1NC2(CCN(Cc3nccs3)CC2)CC1c1ccncc1 (stereo not given) | -7.46 | 9.09 | 9.45 | 6.13 | -6.07 | 6.8 | -18.5 | 3.68 | 10.3 | 0.471 |
| Cn1c(Cn2cccn2)nnc1C1CCCN(c2ccncc2F)C1 (stereo not given) | -3.83 | 10.8 | 2.04 | -2.62 | 0.35 | 12 | 27.1 | 2.66 | 12.2 | 0.18 |
| CN(C)c1cc2c(nn1)CCN(C(=O)Cc1noc3ccccc13)C2 | -0.898 | 0 | -2.79 | 6.85 | 2.87 | -0.427 | -24.3 | 4.31 | -1.21 | -2.37 |
| Cc1cc(CN2CCCC2c2noc(C)n2)no1 (stereo not given) | 3.19 | 2.67 | 5.36 | -2.41 | 3.99 | 6.7 | 2.71 | 0.526 | -2.56 | -6.2 |
| O=C1NCCN(CC2CC2)C12CCN(Cc1ccc3c(c1)OCO3)CC2 | -1.54 | 19.5 | 3.24 | -8.47 | 6.07 | 16.9 | 30.6 | 4.74 | -7.69 | -3.74 |
| CN1[C@@H](C(=O)NCC2CC2)C[C@@H]2CN(Cc3ccco3)C[C@@H]21 | -3.17 | 19.5 | -3.11 | -6.57 | 3.65 | 19.5 | 13.8 | 5.8 | 10 | -4.24 |
